These results are taken from the supplement of paper PMC9492666.

Molecules are shown by their SMILES.

In one test the test system is HCC1937. In words: relative cell viability, compound + RSL3, vs DMSO (fraction of DMSO control); higher = less growth inhibition. To be noted: 72 h.
A further test relates to MDA-MB-231. Described as above. To be noted: 72 h.
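Also: breast cancer cell viability read out with the CCK-8 kit after co-treatment of each compound with the ferroptosis inducer RSL3.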

Consider `O=C1c2cccc(O)c2C(=O)c2c(O)cccc21` [Antrapurol] + COC(=O)c1ccc([C@H]2c3[nH]c4ccccc4c3C[C@H](C(=O)OC)N2C(=O)CCl)cc1 [RSL3], for which the relative cell viability in the test with HCC1937 stood at 0.583; in the test on MDA-MB-231, 0.537.

`C[C@H](CCOc1cccc(CC(=O)O)c1)N(Cc1cccc(C(F)(F)F)c1Cl)CC(c1ccccc1)c1ccccc1` + COC(=O)c1ccc([C@H]2c3[nH]c4ccccc4c3C[C@H](C(=O)OC)N2C(=O)CCl)cc1 [RSL3]: the values for the relative cell viability with HCC1937 and in the test with MDA-MB-231 were 0.318 and 0.532, respectively.

For the compound `CC(c1cc2ccccc2s1)N(O)C(N)=O` (centres undefined) [Zileuton] + COC(=O)c1ccc([C@H]2c3[nH]c4ccccc4c3C[C@H](C(=O)OC)N2C(=O)CCl)cc1 [RSL3], the values for the relative cell viability in the test with HCC1937 and in the test with MDA-MB-231 were 0.895 and 0.633, respectively.

With `CCCc1c(-c2ccccc2)[nH]n(-c2ccccn2)c1=O` [APX-115 free base] + COC(=O)c1ccc([C@H]2c3[nH]c4ccccc4c3C[C@H](C(=O)OC)N2C(=O)CCl)cc1 [RSL3], the relative cell viability with HCC1937 is 0.412; in the test on MDA-MB-231, 0.415.

With `Nc1cccc(S(=O)(=O)N2CCCN(S(=O)(=O)c3ccc4c(c3)OCCO4)CC2)c1` + COC(=O)c1ccc([C@H]2c3[nH]c4ccccc4c3C[C@H](C(=O)OC)N2C(=O)CCl)cc1 [RSL3], the relative cell viability with HCC1937 was found to be 0.382; in the test with MDA-MB-231, 0.632.

Take `O=C(O)Cc1cccc(OCCCN(Cc2cccc(C(F)(F)F)c2Cl)CC(c2ccccc2)c2ccccc2)c1` + COC(=O)c1ccc([C@H]2c3[nH]c4ccccc4c3C[C@H](C(=O)OC)N2C(=O)CCl)cc1 [RSL3]: the figures for the relative cell viability in the test on HCC1937 and with MDA-MB-231 were 0.418 and 0.686, respectively.

Take `CC(C)(Oc1ccc(C(=O)c2ccc(Cl)cc2)cc1)C(=O)O` [Fenofibric acid] + COC(=O)c1ccc([C@H]2c3[nH]c4ccccc4c3C[C@H](C(=O)OC)N2C(=O)CCl)cc1 [RSL3]: the relative cell viability was 0.536 in the test with HCC1937 and 0.535 in the test with MDA-MB-231.

In the case of `CC(C)Cc1ccc([C@H](C)C(=O)O)cc1` [Dexibuprofen] + COC(=O)c1ccc([C@H]2c3[nH]c4ccccc4c3C[C@H](C(=O)OC)N2C(=O)CCl)cc1 [RSL3], the relative cell viability in the test on HCC1937 stood at 1.03; in the test with MDA-MB-231, 0.606.

Turning to `O=C(Nc1ccccc1)c1cc([N+](=O)[O-])ccc1Cl` + COC(=O)c1ccc([C@H]2c3[nH]c4ccccc4c3C[C@H](C(=O)OC)N2C(=O)CCl)cc1 [RSL3], the relative cell viability came to 0.805 with HCC1937 and 0.705 in the test on MDA-MB-231.

Consider `CN1CC(O)C2=C/C(=N/NC(N)=O)C(=O)C=C21` (centres undefined) [Carbazochrome] + COC(=O)c1ccc([C@H]2c3[nH]c4ccccc4c3C[C@H](C(=O)OC)N2C(=O)CCl)cc1 [RSL3], for which the values for the relative cell viability with HCC1937 and in the test on MDA-MB-231 were 0.451 and 0.551, respectively.

Consider `C[C@]12C=CC(=O)N[C@@H]1CC[C@@H]1[C@@H]2CC[C@]2(C)[C@@H](C(=O)Nc3cc(C(F)(F)F)ccc3C(F)(F)F)CC[C@@H]12` [Dutasteride] + COC(=O)c1ccc([C@H]2c3[nH]c4ccccc4c3C[C@H](C(=O)OC)N2C(=O)CCl)cc1 [RSL3], for which the relative cell viability in the test with HCC1937 was 0.53; with MDA-MB-231, 0.427.

Take `CN(C)c1cccc(-c2c3c(=O)n(-c4ccccc4Cl)[nH]c3cc(=O)n2C)c1` + COC(=O)c1ccc([C@H]2c3[nH]c4ccccc4c3C[C@H](C(=O)OC)N2C(=O)CCl)cc1 [RSL3]: the relative cell viability with HCC1937 was determined as 0.433; with MDA-MB-231, 0.579.

For `C=C(C)[C@@H]1CCC2=CC(=O)C[C@@H](C)[C@]2(C)C1` [Nootkatone] + COC(=O)c1ccc([C@H]2c3[nH]c4ccccc4c3C[C@H](C(=O)OC)N2C(=O)CCl)cc1 [RSL3], the relative cell viability in the test with HCC1937 was 0.509; with MDA-MB-231, 0.613.

Turning to `COc1ccc([C@@H]2OC[C@H]3[C@@H]2CO[C@@H]3c2ccc(O[C@@H]3O[C@H](CO)[C@@H](O)[C@H](O)[C@H]3O)c(OC)c2)cc1OC` [Forsythin] + COC(=O)c1ccc([C@H]2c3[nH]c4ccccc4c3C[C@H](C(=O)OC)N2C(=O)CCl)cc1 [RSL3], the values for the relative cell viability in the test on HCC1937 and in the test with MDA-MB-231 were 0.731 and 0.664, respectively.

As to `CCCc1cc(-c2nc(-c3ccc(C)cc3)cs2)ccn1` [Fatostatin] + COC(=O)c1ccc([C@H]2c3[nH]c4ccccc4c3C[C@H](C(=O)OC)N2C(=O)CCl)cc1 [RSL3], the relative cell viability was 0.269 in the test with HCC1937 and 0.715 in the test on MDA-MB-231.

On to `CCC(=O)O[C@]1(C(=O)SCF)[C@H](C)C[C@H]2[C@@H]3C[C@H](F)C4=CC(=O)C=C[C@]4(C)[C@@]3(F)[C@@H](O)C[C@@]21C` [Fluticasone propionate] + COC(=O)c1ccc([C@H]2c3[nH]c4ccccc4c3C[C@H](C(=O)OC)N2C(=O)CCl)cc1 [RSL3], for which the relative cell viability in the test on HCC1937 came to 0.751; in the test with MDA-MB-231 it was 0.566.

On to `CC[C@H](C)C(=O)O[C@H]1C[C@H](O)C=C2C=C[C@H](C)[C@H](CC[C@@H](O)C[C@@H](O)CC(=O)O)[C@H]21` [Pravastatin sodium] + COC(=O)c1ccc([C@H]2c3[nH]c4ccccc4c3C[C@H](C(=O)OC)N2C(=O)CCl)cc1 [RSL3], for which the relative cell viability worked out at 0.77 in the test with HCC1937 and 0.606 in the test with MDA-MB-231.
